Reference: PubChem BioAssay AID686978 (National Center for Advancing Translational Sciences (NCATS), 2013)
Among all 420,000 compounds or so, about 64,000 (15%) were called active. Inconclusive results (about 27%) are left out. A selection follows. Where a call stands in place of a potency, no number is given. Values without a mark were called inactive. The call rests on the fitted dose curve; in most records, active means well fitted inhibition curve with a large enough effect; inconclusive means small, poorly fitted or top-dose-only effect; inactive means flat fitted curve, though single readings scatter.

assay: qHTS for Inhibitors of human tyrosyl-DNA phosphodiesterase 1 (TDP1): qHTS in cells in absence of CPT; conditions: DT40 Tdp1-/- hTDP1 cells, no CPT, ATP luminescence, 48 h; activity change, negative = growth inhibition: at 46.2 µM (top of the series); further: nearly all actives have a fitted effect of over 55% in size
How it was run: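 A cellular qHTS used chicken DT40 cells lacking endogenous Tdp1 but carrying stably transfected human TDP1. Compounds were applied without camptothecin, and cell growth kinetics were judged by ATP-dependent luminescence after ≥48 hr.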
Potency means the concentration at half of the fitted maximal effect.

SMILES | Potency | activity change, negative = growth inhibition
CCOC(=O)c1c(C)n(S(=O)(=O)c2ccc(C)cc2C)c2ccc(NS(=O)(=O)c3ccc(C)cc3C)cc12 | 20.6 µM (active) | 
CC(=O)Nc1cccc(-c2ccnc3c2CC(C)(C(=O)NCc2ccco2)O3)c1 (stereo not given) | 2.91 µM (active) | 
O=C(CSc1nnc(-c2ccccn2)n1-c1ccccc1)Nc1ccc2c(c1)OCO2 | inactive | 
CC(C)N1C(=O)c2ccccc2NC(=O)C1C(=O)NCc1cccs1 (stereo not given) | inactive | 
COc1ccc2c(Cl)c(C(=O)NCc3ccco3)sc2c1 | inactive | 
NC(=O)C(=O)N/N=C/c1ccc([N+](=O)[O-])o1 | 15 µM (active) | 
CCOC(=O)c1cc2cc(OC)ccc2n1C1CCN(C)CC1 | 18.4 µM (active) | 
Cc1ccc(NNC(=O)c2c(F)cccc2Cl)cc1Cl | inactive | 
N=c1ccn(CC(=O)NC(N)=O)c2ccccc12 | inactive | 
COC(=O)[C@H](C(C)C)n1c(C)c(C(C)=O)c(C(C)=O)c1C | inactive | 
O=C(c1cc(=O)c2ccccc2o1)N1CCN(c2ccccc2)CC1 | inactive | 
O=C(CSc1nc2ccccc2c(=O)n1CCCO)NC1CC1 | inactive | 
COCc1c(N)c(C)nc(Cl)c1C#N | inactive | 
O=C(CCCN1C(=O)C2C3C=CC(C3)C2C1=O)N1CCN(c2ccccc2)CC1 (stereo not given) | inactive | 
[2H]C(CCOS(N)(=O)=O)c1ccccc1 (stereo not given) | inactive | 
C[C@H](CO)N1C[C@H](C)[C@@H](CN(C)C(=O)Nc2ccc3c(c2)OCO3)Oc2c(cccc2N(C)C)C1=O | inactive | 
O=C1NC(c2ccccc2)Cc2ccncc21 (stereo not given) | inactive | 
C[C@H]1[C@H]2c3nc4ccccc4n3C[C@H]1ON2C1CCCCC1 | inactive | 
COc1ccc(CNc2nc(-c3ccccc3)nn2C(=O)c2ccccc2OC)cc1 | 18.4 µM (active) | 
O=C(NCCOc1ccccc1)c1ccccc1 | inactive | 
CCOc1ccc(OCC)c(Nc2nc3ccccc3n3nnnc23)c1 | inactive | 
Cc1nnc2sc(-c3ccco3)nn12 | inactive | 
S=C(c1ccccc1)N1CCCC1 | inactive | 
CCCN(CC1CC1)C(=O)COC(=O)c1ccc(C)cc1O | inactive | 
C[C@H](CO)N1C[C@H](C)[C@@H](CN(C)S(=O)(=O)c2ccc(F)cc2)OCc2cnnn2CCCC1=O | inactive | 
COc1ccc(C2CC(=O)Nc3cc(C)c(C)cc32)c(OC)c1OC (stereo not given) | 20.6 µM (active) | 
CNC(=O)c1csc(-c2ccccc2)n1 | inactive | 

SMILES | Potency | activity change, negative = growth inhibition
Cc1nn(Cc2ccc(F)cc2)c(C)c1NC(=O)c1cc(CC(C)C)on1 | 20.6 µM (active) | 
S=C(Nc1ccc2c(c1)OCO2)N1CCCC1 | inactive | 
CC[N+]1(CC)CC2=Cc3ccccc3CC2C1 (stereo not given) | inactive | 
CCOC(=O)C(=O)Nc1nc(-c2ccccc2)c(CC)s1 | inactive | 
N#Cc1ccc(-c2nc3c(Cl)cc(C(F)(F)F)cn3c2Cc2ccccc2C(F)(F)F)cc1 | inactive | 
O=C(NCc1ccccc1)C(c1cccnc1)N(C(=O)c1csnn1)c1ccc(F)cc1 (stereo not given) | inactive | 
COc1ccc(C(=O)COC(=O)C(O)c2ccccc2)c(OC)c1 (stereo not given) | inactive | 
O=C(CCS(=O)(=O)Cc1ccccc1)Nc1ccc2c(c1)OCCO2 | inactive | 
CN1CCN(CCNC(=O)Nc2ccccc2[N+](=O)[O-])CC1 | inactive | 
O=C(NCc1cccnc1)c1cc(C2CCCN(C(=O)C3CCCCC3)C2)on1 (stereo not given) | inactive | 
COc1cc(C(=O)N2CCOC23CCN(Cc2ccccc2)CC3)cc(OC)c1OC | inactive | 
O=C(c1ccccc1)c1cccn1CC(=O)N1CCN(c2ccc(F)cc2)CC1 | inactive | 
O=c1c(O)c(Br)ccc2c(Br)c(O)c(O)c(O)c12 |  | 8.26% [at 9.04 µM]
CC(Oc1ccccc1)C(=O)Nc1oc(-c2ccco2)c(-c2ccco2)c1C#N (stereo not given) | inactive | 
CCc1ccccc1NC1c2ccccc2C(=O)N1c1cccnc1 (stereo not given) | inactive | 
Cc1cccc(C(=O)NCC(=O)OCC(=O)N2CC3(C)CC2CC(C)(C)C3)c1 (stereo not given) | inactive | 
NC(=O)c1ccc(Nc2ccc3nonc3c2[N+](=O)[O-])cc1 | inactive | 
Cc1ccc(C(=O)Nc2ccc(NC(=O)c3cccs3)cc2)c(C)c1 | inactive | 
CCCNC(=O)C1(C)CCN1C(=O)C1(c2ccccc2)CC1 (stereo not given) | inactive | 
Cc1ccc(S(=O)(=O)c2ccc(Cl)cc2)cc1S(=O)(=O)NC(C(=O)O)C(C)C (stereo not given) | inactive | 
C=CCN1C=C(C(=O)c2ccccc2)C(=O)CC1 | inactive | 
O=C(CSc1ncc(CO)n1Cc1ccc(F)cc1)NCc1ccco1 | inactive | 
CCCC(O)(CCC)C(=O)NN(C(=O)CCl)c1cccc(C)c1 | 5.8 µM (active) | 
O=C(Nc1cc(C(F)(F)F)ccc1Cl)c1cc2nc(-c3ccc4c(c3)OCO4)cc(C(F)(F)F)n2n1 | inactive | 
O=C(Nc1nnc([C@H]2C[C@H](O)[C@@H](CO)O2)s1)c1cccc(Cl)c1 | inactive | 
CCC(=O)N1c2ccccc2NC2=C(C(=O)CCC2)C1c1ccco1 (stereo not given) | inactive | 
COc1cccc(Oc2ccc(N)cc2)c1 | inactive | 

SMILES | Potency | activity change, negative = growth inhibition
Cc1ccc(NC(=O)COc2ccc(/C=C3/NC(=O)NC3=O)cc2)cc1 | inactive | 
COCc1nc2ccccc2n1Cc1ccccc1Br | 16.4 µM (active) | 
COC(=O)CN1C(=S)N(c2ccccc2)C(=O)C1CC(=O)Nc1ccc(Cl)cc1 (stereo not given) | inactive | 
CCOC(=O)[C@H]1[C@H]2COc3ccccc3[C@@H]2N2C(=O)CN(Cc3ccccc3)C(=O)[C@@]12C | inactive | 
Cc1cc(C)n(-c2ccc(C(=O)O)cc2[N+](=O)[O-])n1 | inactive | 
Cc1cccc(N2CCN(C(=O)c3ccc4c(c3)CCN4S(=O)(=O)c3ccccc3)CC2)c1C | 6.51 µM (active) | 
CCc1ccc(N(C(=O)c2csnn2)C(C(=O)NC2CCCCC2)c2ccncc2)cc1 (stereo not given) | inactive | 
CCCCc1c(-c2ccc(Cl)cc2)ncn1CCc1ccccc1OC | 3.26 µM (active) | 
Cc1nn2cc(-c3ccc(Cl)cc3)cnc2c1Br | inactive | 
COc1cccc2c1CCC(NC(C)=O)C2=O (stereo not given) | inactive | 
Cc1ccccc1-c1nc(C#N)c(NCc2ccco2)o1 | inactive | 
Cc1c(NC(=O)C(C)Oc2cccc(Cl)c2)c(=O)n(-c2ccccc2)n1C (stereo not given) | inactive | 
Cn1c(SCC(=O)c2ccc(F)cc2)nnc1-c1ccccn1 | inactive | 
C[n+]1ccccc1C1CCCC/C1=N\Nc1ccc([N+](=O)[O-])cc1[N+](=O)[O-] (stereo not given) | inactive | 
CC(=O)Nn1cc2c(=O)n(C)c(=O)n(C)c2c1 | inactive | 
COCCNC(=O)C(c1ccc(O)cc1)N(C(=O)CCC(=O)Nc1nccs1)c1ccc(C)cc1 (stereo not given) | inactive | 
COc1ccc(NC(=O)c2sc(N)nc2-c2ccccc2)cc1 | inactive | 
CC(=O)c1cc(-c2ccccc2)n(CC(=O)NC2CCCCC2)c1C | inactive | 
COc1ccc(Cc2n[nH]c(=S)n2NC(=O)Nc2ccc(C)cc2)cc1 | inactive | 
CC1CCCCN1CCCNC(=O)Cn1ncc2c([nH]c3ccccc32)c1=O (stereo not given) | inactive | 
CC(=O)Nc1ccc(S(=O)(=O)Nc2nccc(/C=C/c3ccccc3F)n2)cc1 | inactive | 
COC(=O)c1ccccc1NC(=O)CSc1ccccn1 | inactive | 
CS(=O)(=O)N1CCCCC1c1cc(C(=O)NCc2ccccc2)no1 (stereo not given) | inactive | 
Cc1cccc(NC(=O)Cn2cc(S(=O)(=O)Cc3ccccc3Cl)c3ccccc32)c1 | 20.6 µM (active) | 
COc1cc(OC)c2c(c1Cl)OC1(C2=O)C(O)=CC(=O)CC1C (stereo not given) | inactive | 
COc1cc(NC(=O)CSc2nc3nc(C)c(Cc4ccc(C)cc4)c(C)n3n2)cc(OC)c1OC | 10.3 µM (active) | 
CSc1ccc(CN2CCC2(C)C(=O)Nc2ccc(C)c(O)c2)cc1 (stereo not given) | 18.4 µM (active) | 

SMILES | Potency | activity change, negative = growth inhibition
CC(NC(=O)COC(=O)c1ccc2c(c1)OCO2)c1ccccc1 (stereo not given) | inactive | 
CN(Cc1ccccc1)C(=O)c1cc2c(=O)n(C)c3ccccc3c2s1 | inactive | 
Cc1ccc(C(=O)Nc2ccc3[nH]c(=O)c(=O)[nH]c3c2)cc1 | inactive | 
O=c1[nH]n2c(-c3ccccc3)nc(O)c2c2ccccc12 | inactive | 
COc1ccc(C(=O)NCC(c2ccco2)N2CCc3ccccc32)cc1OC (stereo not given) | 16.4 µM (active) | 
COc1cc(OC)c(C2=NOC(C(=O)Nc3c(C)n(C)n(-c4ccccc4)c3=O)C2)cc1Cl (stereo not given) | inactive | 
CN1C(=O)/C(=C\c2ccc(-c3ccccc3)o2)SC1=S | inactive | 
COc1ccc(CNC(=O)c2cc(C(=O)C3CC3)c[nH]2)cc1 | inactive | 
Cn1cnc(S(=O)(=O)Nc2ccc3c(c2)OCCO3)c1 | inactive | 
CCc1cc2c(N3CCN(c4nnc(CC)s4)CC3)ncnc2s1 | 8.2 µM (active) | 
CCOC(=O)c1ccc(CSc2nnc3cc(C)c4ccccc4n23)cc1 | 20.6 µM (active) | 
CCOC(=O)Cc1csc(NC(=O)CSc2ccc(Br)cc2)n1 | 16.4 µM (active) | 
c1ccc2c(c1)OCCOCCOCCO2 | inactive | 
Cc1nc2ccccc2c(=O)n1NC(=O)c1ccc(Cl)c([N+](=O)[O-])c1 | inactive | 
CCN(c1ccccc1)S(=O)(=O)c1cccc(C(=O)NCc2ccccc2CN2CCOCC2)c1 | 18.4 µM (active) | 
O=C(O)CC12CC3CC(C1)CC(n1ncc(NCc4ccc(F)cc4)c(Cl)c1=O)(C3)C2 | inactive | 
O=C1OC(NC(=O)c2ccccc2)C(N2CCOCC2)=C1Cl (stereo not given) | inactive | 
CCc1cccc(C)c1NS(=O)(=O)c1ccc(-c2cc(C)no2)s1 | 0.517 µM (active) | 
N#C/C(=C1\CCCN1)c1nc(-c2ccccc2)cs1 | inactive | 
Cc1ccc(F)cc1NC(=O)c1ccc2c(c1)OCO2 | inactive | 
CC1(C)CC(CCC(=O)Nc2ccccc2Cl)C(=O)O1 (stereo not given) | inactive | 
O=C(CSCc1ccccc1Cl)NNC(=O)c1ccccc1 | inactive | 
Cc1cccc(C(=O)Nc2ccccc2C(=O)NCc2cccnc2)c1 | inactive | 
O=S1(=O)CC(N2CCN(CCO)CC2)CN1C1CCCC1 (stereo not given) | inactive | 
